For 8 compounds, growth results are on record in PubChem BioAssay (NCI).

Each structure is given as a SMILES string. The panel holds about 83,000 compounds, 20% with a hit somewhere; the sample as a whole holds those more often.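 96-well plates, one dose, 48 hours. Percent growth reported; active if below 10.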 A number with no mark means an inactive call. The source made the active and inactive calls.

Some test systems named below: SK-MEL-2 melanoma; EKVX NSCLC; SN12C renal; UO-31 renal; TK-10 renal; ACHN renal; CAKI-1 renal; A498 renal; CCRF-CEM leukemia; MOLT-4 leukemia; SR leukemia; RPMI-8226 leukemia; OVCAR-8 ovarian; OVCAR-5 ovarian; SK-OV-3 ovarian; IGROV1 ovarian; HS 578T breast; NCI/ADR-RES ovarian; OVCAR-3 ovarian; OVCAR-4 ovarian.
Common to all, as to assay: NCI-60 one-dose screen, 48 h (100 = growth as untreated, 0 = no growth, -100 = all killed)
Settings in all cases: 10 µM unless noted

Take `COc1ccc2c(c1)sc1nc(-c3ccccc3)c(-c3cccc4ccccc34)n12`: the growth in the assay with SK-MEL-2 melanoma is 27.5%; in the assay on EKVX NSCLC, 28.7%; in the assay on SN12C renal, 44.7%; with UO-31 renal it was 47.7%; with TK-10 renal it was 37.9%; in the assay with ACHN renal it was 49.1%. Further, the growth with CAKI-1 renal is 29.3%; in the assay on A498 renal, 0.895% (active); with CCRF-CEM leukemia, 22.3%; in the assay on MOLT-4 leukemia, 27.1%; in the assay on SR leukemia, 10.5%; in the assay with RPMI-8226 leukemia it was 18.8%. Besides, the growth was 19.4% with OVCAR-8 ovarian; 44.7% in the assay with OVCAR-5 ovarian; 10.5% in the assay with SK-OV-3 ovarian; 34.4% with IGROV1 ovarian; 19.8% in the assay with HS 578T breast; 4.62% (active) in the assay on NCI/ADR-RES ovarian.

For `CCc1c(C)c2ccc(O)c(-c3cc(-c4ccccc4)c(C#N)c(=O)[nH]3)c2oc1=O`, the growth is 117% with SK-MEL-2 melanoma; 101% in the assay with EKVX NSCLC; 105% in the assay on SN12C renal; 62.9% in the assay with UO-31 renal; 124% in the assay on TK-10 renal; 103% in the assay with ACHN renal. Moreover, the growth is 70% in the assay with CAKI-1 renal; 116% in the assay with A498 renal; 103% with CCRF-CEM leukemia; 98.3% in the assay with MOLT-4 leukemia; 95.5% with SR leukemia; 81% in the assay on RPMI-8226 leukemia. The growth in the assay on OVCAR-8 ovarian is 100%; in the assay with OVCAR-5 ovarian, 95.1%; in the assay on SK-OV-3 ovarian, 95.9%; in the assay with IGROV1 ovarian, 101%; in the assay with OVCAR-3 ovarian, 88.8%; in the assay with HS 578T breast, 118%. Further, the growth in the assay with NCI/ADR-RES ovarian was 99.9%.

In the case of `CC1CCN(CCCCCOc2ccc3oc4ccc(Cl)cc4c(=O)c3c2)CC1`, the growth in the assay on SK-MEL-2 melanoma is 88.1%; with EKVX NSCLC, 75.1%; in the assay with SN12C renal, 70.9%; in the assay on UO-31 renal, 63.1%; in the assay with TK-10 renal it was 75.7%; in the assay on ACHN renal, 93.8%. The growth in the assay on CAKI-1 renal is 80.3%; with A498 renal, 78.7%; in the assay on CCRF-CEM leukemia it was 40.4%; in the assay with MOLT-4 leukemia, 26.6%; in the assay with SR leukemia it was 14.9%; with RPMI-8226 leukemia, 35.4%. Moreover, the growth is 59.7% with OVCAR-8 ovarian; 72.9% in the assay with OVCAR-5 ovarian; 77.3% with OVCAR-4 ovarian; 84.3% in the assay on SK-OV-3 ovarian; 74.6% in the assay with OVCAR-3 ovarian; 86.5% in the assay on HS 578T breast. Besides, the growth in the assay with NCI/ADR-RES ovarian is 71.6%.

On to `Cc1cc([N+](=O)[O-])c(C)cc1N`, for which the growth is 107% in the assay with SK-MEL-2 melanoma; 101% in the assay on EKVX NSCLC; 106% in the assay with SN12C renal; 77.6% in the assay with UO-31 renal; 102% in the assay on TK-10 renal; 103% in the assay on ACHN renal. Further, the growth was 92.8% in the assay on CAKI-1 renal; 87.2% with A498 renal; 106% in the assay with CCRF-CEM leukemia; 101% with MOLT-4 leukemia; 90.9% in the assay with SR leukemia; 96.5% in the assay on RPMI-8226 leukemia. Also, the growth in the assay on OVCAR-8 ovarian was 102%; in the assay on OVCAR-5 ovarian it was 116%; in the assay on SK-OV-3 ovarian, 111%; with IGROV1 ovarian, 96.9%; in the assay on OVCAR-3 ovarian, 104%; in the assay with HS 578T breast, 107%. In the assay on NCI/ADR-RES ovarian, the growth is 106%.

With `COc1ccccc1CNCCCN1C(=O)c2ccc3c4c(ccc(c24)C1=O)C(=O)N(CCCOCCCCOCCCN)C3=O`, the growth with SK-MEL-2 melanoma is -42.7% (active); in the assay on EKVX NSCLC it was -83.3% (active); in the assay with SN12C renal, -87.5% (active); with UO-31 renal, -21.1% (active); in the assay on TK-10 renal, 28.6%; in the assay on ACHN renal, -62.2% (active). Also, the growth in the assay with CAKI-1 renal is -4.24% (active); in the assay on A498 renal, -16.1% (active); in the assay with CCRF-CEM leukemia, 2.11% (active); in the assay on MOLT-4 leukemia, -9.44% (active); in the assay on SR leukemia, 7.67% (active); in the assay on RPMI-8226 leukemia, -5.62% (active). Moreover, the growth with OVCAR-8 ovarian was -14.6% (active); in the assay with OVCAR-5 ovarian, -55.9% (active); in the assay on SK-OV-3 ovarian it was 25.3%; with IGROV1 ovarian it was -51.8% (active); in the assay on OVCAR-3 ovarian, -95% (active); with HS 578T breast, 19.1%. Moreover, in the assay on NCI/ADR-RES ovarian, the growth is -8.07% (active).

With `C=C1C[C@@]2(C)C(CC[C@]3(C)C2CC=C2C4CC(C)(C)C[C@@H](OC(=O)/C(C)=C\C)[C@]4(C(=O)O)CC[C@]23C)C(C)(C)C1=O` (stereo not given in full), the growth in the assay on SK-MEL-2 melanoma was 18.8%; with EKVX NSCLC, 31.7%; in the assay on SN12C renal, 6.55% (active); with UO-31 renal it was -74.6% (active); with TK-10 renal, 17.2%; in the assay with ACHN renal, -83.8% (active). The growth is -7.09% (active) with CAKI-1 renal; -17.4% (active) in the assay on A498 renal; 2.34% (active) with CCRF-CEM leukemia; 7.64% (active) in the assay with MOLT-4 leukemia; -0.663% (active) in the assay with SR leukemia; -15.6% (active) with RPMI-8226 leukemia. Besides, the growth is 15% in the assay on OVCAR-8 ovarian; 7.88% (active) in the assay on OVCAR-5 ovarian; 86.2% with SK-OV-3 ovarian; 1.07% (active) with IGROV1 ovarian; 51.3% with HS 578T breast; 9.03% (active) with NCI/ADR-RES ovarian.

For `Cc1ccc(C)c(NC(=O)c2sc3c(=O)[nH]cnc3c2C)c1`, the growth with SK-MEL-2 melanoma is 41.4%; in the assay on EKVX NSCLC, 85%; with SN12C renal it was 101%; in the assay with UO-31 renal it was 74.9%; in the assay on TK-10 renal, 77.8%; in the assay on ACHN renal, 116%. In addition, the growth is 64.5% in the assay with CAKI-1 renal; 70.3% with A498 renal; 83.1% in the assay on CCRF-CEM leukemia; 69.9% in the assay on MOLT-4 leukemia; 15.8% with SR leukemia; 87.7% in the assay on RPMI-8226 leukemia. Further, the growth is 98.2% in the assay with OVCAR-8 ovarian; 127% in the assay with OVCAR-5 ovarian; 101% with SK-OV-3 ovarian; 79.8% in the assay on IGROV1 ovarian; 70.7% in the assay with OVCAR-3 ovarian; 78.9% in the assay with HS 578T breast. Moreover, the growth in the assay with NCI/ADR-RES ovarian was 58%.

For the compound `CCN(CC)c1ccc(/C=N/N=C(N)N)cc1`, the growth in the assay on SK-MEL-2 melanoma is 49.1%; in the assay with EKVX NSCLC it was 76.5%; in the assay with SN12C renal it was 67.3%; in the assay with UO-31 renal it was 51.4%; in the assay on TK-10 renal, 63.4%; in the assay with ACHN renal, 43.6%. In addition, the growth with CAKI-1 renal was 45.1%; with A498 renal, 43.9%; with CCRF-CEM leukemia, 36%; in the assay with MOLT-4 leukemia it was 49.1%; in the assay on SR leukemia it was 27.6%; in the assay on RPMI-8226 leukemia, 3.74% (active). The growth with OVCAR-8 ovarian was 62.6%; with OVCAR-5 ovarian, 79.8%; with SK-OV-3 ovarian, 37.6%; in the assay on IGROV1 ovarian it was 63.3%; in the assay with OVCAR-3 ovarian, 4.63% (active); in the assay with HS 578T breast, 55.3%. In addition, in the assay on NCI/ADR-RES ovarian, the growth was 93%.
